PubChem BioAssay (EPA / NIEHS)
Results filed as inconclusive are left out. Active and inactive are the calls of the source. The calls were made as follows, unless noted: active = hit-call score of the fitted dose curve at least 0.9, where 1 is the maximum; inconclusive = response in the unintended direction; inactive = score below 0.9.

Key:
[1] = target: human Peroxisome Proliferator-activated Receptor alpha (PPARa), PPARA (gene 5465) (UniProt Q07869); assay: ATG_PPARa_TRANS: Attagene TRANS-FACTORIAL HepG2 Assay for human Peroxisome Proliferator-activated Receptor alpha (PPARa) (AID 2283001)
Method in brief: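 Exposure: 24 h, transiently transfected HepG2 cells. Endpoint: GAL4-UAS reporter mRNA, RT-PCR with capillary electrophoresis fluorescence. Baseline: DMSO; increases fitted.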

[2] = target: Peroxisome proliferator-activated receptor gamma (Homo sapiens) (UniProt P37231); assay: ATG_PPARg_TRANS: Attagene TRANS-FACTORIAL HepG2 Assay for human Peroxisome Proliferator-activated Receptor-gamma (PPARg) (AID 2283007)
Method in brief: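 Liver-derived HepG2 cells expressing an exogenous NR-Gal4 chimera alongside GAL4-UAS reporter genes; 24 h exposure. Fluorescence of reporter RT-PCR products, separated by capillary electrophoresis, gives mRNA induction relative to DMSO.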

[3] = target: human RAR-related Orphan Receptor beta (RORb), RORB (gene 6096) (UniProt Q92753); assay: ATG_RORb_TRANS: Attagene TRANS-FACTORIAL HepG2 Assay for human RAR-related Orphan Receptor beta (RORb) (AID 2283010)
Method in brief: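 HepG2, transient MRTU transfection (GAL4-UAS reporters, exogenous NR-Gal4 chimeras); 24 h compound exposure; total RNA → RT-PCR → 6-FAM primer extension → HpaI digest → CE fluorescence. Positive direction vs DMSO baseline.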

[4] = target: human RAR-related Orphan Receptor gamma (RORg), RORC (gene 6097) (UniProt P51449); assay: ATG_RORg_TRANS: Attagene TRANS-FACTORIAL HepG2 Assay for human RAR-related Orphan Receptor gamma (RORg) (AID 2283011)
Method in brief: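 Reporter transcripts from a transfected RORg-GAL4 chimera in HepG2 cells were quantified 24 h after dosing by RT-PCR, 6-FAM labelling, HpaI digestion and capillary electrophoresis; increases over DMSO baseline were fitted.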

[5] = target: Retinoic acid receptor RXR-alpha (Homo sapiens) (UniProt P19793); assay: ATG_RXRa_TRANS: Attagene TRANS-FACTORIAL HepG2 Assay for human Retinoid X Receptor alpha (RXRa) (AID 2283012)
Method in brief: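 Read-out: fluorescent reporter-transcript fragments quantified by capillary electrophoresis after RT-PCR. Transiently transfected HepG2 cells carrying GAL4-UAS reporters and NR-GAL4 chimeras were exposed to chemical for 24 h; activity scored as increase over DMSO.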

[6] = target: human Retinoid X Receptor beta (RXRb), RXRB (gene 6257) (UniProt P28702); assay: ATG_RXRb_TRANS: Attagene TRANS-FACTORIAL HepG2 Assay for human Retinoid X Receptor beta (RXRb) (AID 2283013)
Method in brief: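 Read-out: reporter mRNA induction via RT-PCR plus capillary electrophoresis fluorescence, analysed as signal increase relative to DMSO. Cells were human HepG2, transiently transfected with GAL4-UAS reporter constructs and chimeric receptor-Gal4 fusions, dosed for 24 h.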

[7] = target: human Thyroid Receptor alpha (THRa1), THRA (gene 7067) (UniProt P10827); assay: ATG_THRa1_TRANS: Attagene TRANS-FACTORIAL HepG2 Assay for human Thyroid Receptor alpha (THRa1) (AID 2283014)
Method in brief: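 Transcripts from GAL4-UAS-driven reporters, measured after 24 h compound exposure by RT-PCR plus capillary electrophoresis of 6-FAM-labeled fragments, were fitted for gain of signal relative to DMSO. Cells: transiently transfected HepG2 expressing NR-Gal4 chimeras.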

[8] = target: human Retinoic Acid Receptor beta (RARb), RARB (gene 5915) (UniProt P10826); assay: ATG_RARb_TRANS: Attagene TRANS-FACTORIAL HepG2 Assay for human Retinoic Acid Receptor beta (AID 2283004)
Method in brief: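 Induction of reporter mRNA from a chimeric RARb-Gal4 construct was measured by RT-PCR, FAM labelling, HpaI digestion and capillary electrophoresis. Measurements followed 24 h compound treatment of transiently transfected human HepG2 liver cells, with DMSO as baseline.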

[9] = target: Retinoic acid receptor alpha (Homo sapiens) (UniProt P10276); assay: ATG_RARa_TRANS: Attagene TRANS-FACTORIAL HepG2 Assay for human Retinoic Acid Receptor alpha (RARa) (AID 2283005)
Method in brief: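 HepG2 cells transiently transfected with multiple reporter units expressing chimeric RARα-GAL4 fusion, with GAL4-UAS-driven reporters. After 24 h compound exposure, reporter mRNA induction quantified by RT-PCR and capillary electrophoresis with fluorescent labeling; gain-of-signal fitted relative to DMSO control.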

[10] = target: human Retinoic Acid Receptor gamma (RARg), RARG (gene 5916) (UniProt P13631); assay: ATG_RARg_TRANS: Attagene TRANS-FACTORIAL HepG2 Assay for human Retinoic Acid Receptor gamma (RARg) (AID 2283009)
Method in brief: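 Readout: reporter transcript levels via RT-PCR, 6-FAM primer-extension labelling, HpaI digestion and capillary electrophoresis. Cells: HepG2 carrying transfected RARg-GAL4 chimera plus UAS reporter set. Dosing 24 h; DMSO negative control.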

[11] = target: human Peroxisome Proliferator-activated Receptor delta (PPARd), PPARD (gene 5467) (UniProt Q03181); assay: ATG_PPARd_TRANS: Attagene TRANS-FACTORIAL HepG2 Assay for human Peroxisome Proliferator-activated Receptor delta (PPARd) (AID 2283002)
Method in brief: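 HepG2 cells transiently transfected with multiplexed GAL4-UAS reporter units and exogenous chimeric NR-Gal4 proteins; 24 h compound exposure. Reporter mRNA measured by RT-PCR, 6-FAM labelling, HpaI digestion and capillary electrophoresis; gain of signal versus DMSO.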

[12] = read-out: Intercellular Adhesion Molecule 1 (ICAM1), ICAM1 (gene 3383); assay: BSK_3C_ICAM1: BioMAP Diversity Plus: 3C Assay for Intercellular Adhesion Molecule 1 (ICAM1) Biomarker Activity (AID 2283003; active = hit-call score of the fitted dose curve at least 0.9, where 1 is the maximum; inactive = score below 0.9); conditions: primary human endothelial cells (HUVEC); actives raise or lower the signal
Method in brief: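 ELISA read-out of ICAM-1; HUVEC (primary human), 3C system, 24 h post-dosing; bidirectional fit vs DMSO baseline.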

[13] = BSK_3C_Proliferation: Cell Proliferation Assessment in the BioMAP Diversity Plus: 3C Assay (AID 2283006; active = hit-call score of the fitted dose curve at least 0.9, where 1 is the maximum; inactive = score below 0.9;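 as to AC50: potency may reflect either rise or fall in cell number versus DMSO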); conditions: primary human endothelial cells (HUVEC)
Method in brief: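 HUVEC, sub-confluent; 48 h chemical exposure; 10% TCA fix, 0.1% SRB stain, A560 total protein. Gain or loss of signal fitted both directions vs DMSO control.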

[14] = read-out: Interleukin-1 alpha (IL1a), IL1A (gene 3552); assay: BSK_BE3C_IL1a: BioMAP Diversity Plus: BE3C Assay for Interleukin-1 alpha (IL1a) Biomarker Activity (AID 2283016; active = hit-call score of the fitted dose curve at least 0.9, where 1 is the maximum; inactive = score below 0.9); conditions: primary human bronchial epithelial cells; actives raise or lower the signal
Method in brief: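 ELISA read-out of IL-1a from human lung bronchial epithelial primary cells, 24 h post-dose. Gain or loss of signal fitted relative to DMSO negative control.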

[15] = read-out: Monocyte Chemoattractant Protein-1 (MCP1), CCL2 (gene 6347); assay: BSK_3C_MCP1: BioMAP Diversity Plus: 3C Assay for Monocyte Chemoattractant Protein-1 (MCP1) Biomarker Activity (AID 2283017; active = hit-call score of the fitted dose curve at least 0.9, where 1 is the maximum; inactive = score below 0.9); conditions: primary human endothelial cells (HUVEC); actives raise or lower the signal
Method in brief: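 MCP-1 was measured by ELISA 24 h after dosing in primary HUVEC 3C cultures and fitted in both directions relative to DMSO; cytotoxicity was checked by SRB total-protein staining in parallel wells.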

[16] = read-out: Monocyte Chemoattractant Protein-1 (MCP1), CCL2 (gene 6347); assay: BSK_4H_MCP1: BioMAP Diversity Plus: 4H Assay for Monocyte Chemoattractant Protein-1 (MCP1) Biomarker Activity (AID 2283018; active = hit-call score of the fitted dose curve at least 0.9, where 1 is the maximum; inactive = score below 0.9); conditions: primary human endothelial cells (HUVEC); actives raise or lower the signal
Method in brief: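 HUVEC primary cells, 24 h post-dose, MCP-1 by ELISA. Gain or loss of signal fitted bidirectionally vs DMSO baseline. Cytotoxicity: SRB stain (0.1% after 10% TCA fixation), read 560 nm, parallel cultures.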

[17] = read-out: Human Leukocyte Antigen - DR isotype (HLADR), HLA-DRA (gene 3122); assay: BSK_3C_HLADR: BioMAP Diversity Plus: 3C Assay for Human Leukocyte Antigen - DR isotype (HLADR) Biomarker Activity (AID 2283019; active = hit-call score of the fitted dose curve at least 0.9, where 1 is the maximum; inactive = score below 0.9); conditions: primary human endothelial cells (HUVEC); actives raise or lower the signal
Method in brief: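 Bidirectional fitting against DMSO was applied to the HLA-DR ELISA signal from human umbilical vein endothelial cells, 24 h post-dose. Cytotoxicity came from parallel SRB total-protein staining; 3C proliferation was counted by SRB at 48 h.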

[18] = read-out: Interleukin-8 (IL8), CXCL8 (gene 3576); assay: BSK_3C_IL8: BioMAP Diversity Plus: 3C Assay for Interleukin-8 (IL8) Biomarker Activity (AID 2283020; active = hit-call score of the fitted dose curve at least 0.9, where 1 is the maximum; inactive = score below 0.9); conditions: primary human endothelial cells (HUVEC); actives raise or lower the signal
Method in brief: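 HUVEC, 3C stimulation; 24 h compound exposure; IL-8 read by ELISA; gain or loss of signal fitted relative to DMSO control.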

[19] = target: Nuclear receptor subfamily 1 group I member 2 (Homo sapiens) (UniProt O75469); assay: ATG_PXR_TRANS: Attagene TRANS-FACTORIAL HepG2 Assay for human Pregnane X Receptor (PXR) (AID 2283008)
Method in brief: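 Multiplexed TRANS reporter panel in HepG2; this component tracks PXR-Gal4-driven reporter mRNA after 24 h dosing, measured by RT-PCR with capillary electrophoresis fluorescence, fitted against DMSO.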

[20] = read-out: E-selectin (Homo sapiens) (UniProt P16581); assay: BSK_3C_Eselectin: BioMAP Diversity Plus: 3C Assay for Eselectin Biomarker Activity (AID 2283015; active = hit-call score of the fitted dose curve at least 0.9, where 1 is the maximum; inactive = score below 0.9); conditions: primary human endothelial cells (HUVEC); actives raise or lower the signal
Method in brief: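 E-selectin ELISA readout, fitted bidirectionally relative to DMSO, taken 24 h post-dosing in HUVEC cultures of the 3C system. Overt cytotoxicity tracked with sulforhodamine B staining of parallel wells.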

Measured: AC50

Sequence of Retinoic acid receptor RXR-alpha (Homo sapiens) (P19793 whole entry, looked up, the tested form may be a part): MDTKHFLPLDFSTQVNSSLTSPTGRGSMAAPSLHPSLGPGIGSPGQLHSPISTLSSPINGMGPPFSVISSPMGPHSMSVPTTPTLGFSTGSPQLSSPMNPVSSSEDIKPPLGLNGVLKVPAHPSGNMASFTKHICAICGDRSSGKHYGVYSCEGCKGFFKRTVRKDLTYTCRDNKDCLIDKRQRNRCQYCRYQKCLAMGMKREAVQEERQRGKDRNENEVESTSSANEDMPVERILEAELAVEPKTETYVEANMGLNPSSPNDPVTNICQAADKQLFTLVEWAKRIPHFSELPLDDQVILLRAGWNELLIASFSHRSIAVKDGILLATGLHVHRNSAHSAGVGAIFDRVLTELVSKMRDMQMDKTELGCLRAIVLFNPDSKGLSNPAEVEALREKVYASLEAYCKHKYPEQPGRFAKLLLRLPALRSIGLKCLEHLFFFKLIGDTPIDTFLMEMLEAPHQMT
Sequence of human RAR-related Orphan Receptor gamma (RORg), RORC (gene 6097) (P51449 whole entry, looked up, the tested form may be a part): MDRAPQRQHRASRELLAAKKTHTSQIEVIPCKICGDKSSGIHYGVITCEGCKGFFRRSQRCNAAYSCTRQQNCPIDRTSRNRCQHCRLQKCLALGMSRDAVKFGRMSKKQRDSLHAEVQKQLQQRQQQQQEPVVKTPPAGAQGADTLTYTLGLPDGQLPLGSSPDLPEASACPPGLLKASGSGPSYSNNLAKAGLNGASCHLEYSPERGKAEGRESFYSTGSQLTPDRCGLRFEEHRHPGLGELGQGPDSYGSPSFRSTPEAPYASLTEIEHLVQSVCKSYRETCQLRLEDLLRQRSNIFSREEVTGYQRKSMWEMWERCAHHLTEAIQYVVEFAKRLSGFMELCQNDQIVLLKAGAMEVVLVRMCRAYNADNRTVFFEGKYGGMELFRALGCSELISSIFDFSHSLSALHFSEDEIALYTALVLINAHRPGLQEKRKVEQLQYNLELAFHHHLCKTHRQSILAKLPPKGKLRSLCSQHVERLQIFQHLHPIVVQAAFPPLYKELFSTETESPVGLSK
Sequence of Retinoic acid receptor alpha (Homo sapiens) (P10276 whole entry, looked up, the tested form may be a part): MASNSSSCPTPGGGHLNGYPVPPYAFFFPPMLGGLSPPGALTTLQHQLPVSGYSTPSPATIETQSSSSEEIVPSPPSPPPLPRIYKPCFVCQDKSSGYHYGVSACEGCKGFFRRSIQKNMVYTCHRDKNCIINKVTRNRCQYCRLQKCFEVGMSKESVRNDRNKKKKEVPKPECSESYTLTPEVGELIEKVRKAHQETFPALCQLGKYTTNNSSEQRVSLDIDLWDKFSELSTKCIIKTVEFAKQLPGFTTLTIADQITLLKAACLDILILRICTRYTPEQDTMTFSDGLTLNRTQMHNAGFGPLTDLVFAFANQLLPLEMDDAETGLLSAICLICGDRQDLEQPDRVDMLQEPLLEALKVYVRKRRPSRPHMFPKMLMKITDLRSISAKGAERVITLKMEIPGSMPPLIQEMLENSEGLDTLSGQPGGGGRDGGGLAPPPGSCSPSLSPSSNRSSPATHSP
Sequence of human Peroxisome Proliferator-activated Receptor delta (PPARd), PPARD (gene 5467) (Q03181 whole entry, looked up, the tested form may be a part): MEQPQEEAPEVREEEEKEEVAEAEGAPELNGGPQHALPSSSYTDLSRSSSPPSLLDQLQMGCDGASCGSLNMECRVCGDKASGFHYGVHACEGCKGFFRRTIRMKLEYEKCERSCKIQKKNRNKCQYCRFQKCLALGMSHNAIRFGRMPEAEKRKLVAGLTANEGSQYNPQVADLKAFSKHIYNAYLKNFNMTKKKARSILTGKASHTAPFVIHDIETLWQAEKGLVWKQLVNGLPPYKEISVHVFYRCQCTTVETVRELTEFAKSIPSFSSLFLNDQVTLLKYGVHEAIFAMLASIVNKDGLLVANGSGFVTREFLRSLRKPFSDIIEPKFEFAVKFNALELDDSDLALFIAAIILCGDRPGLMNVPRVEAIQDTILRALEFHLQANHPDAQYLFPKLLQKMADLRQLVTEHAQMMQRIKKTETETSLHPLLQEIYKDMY
Sequence of human Retinoic Acid Receptor beta (RARb), RARB (gene 5915) (P10826 whole entry, looked up, the tested form may be a part): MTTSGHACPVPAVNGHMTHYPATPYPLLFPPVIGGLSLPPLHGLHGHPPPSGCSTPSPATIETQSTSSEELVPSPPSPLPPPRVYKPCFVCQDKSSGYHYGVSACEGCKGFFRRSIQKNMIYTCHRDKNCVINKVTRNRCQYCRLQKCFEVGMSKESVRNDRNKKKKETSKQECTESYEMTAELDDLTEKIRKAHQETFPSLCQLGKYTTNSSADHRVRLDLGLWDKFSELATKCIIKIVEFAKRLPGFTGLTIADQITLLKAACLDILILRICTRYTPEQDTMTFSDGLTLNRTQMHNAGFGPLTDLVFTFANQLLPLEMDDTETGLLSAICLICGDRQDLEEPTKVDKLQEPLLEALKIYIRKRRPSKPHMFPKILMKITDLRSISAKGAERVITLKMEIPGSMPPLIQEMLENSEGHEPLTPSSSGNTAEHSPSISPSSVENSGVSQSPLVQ
Sequence of human Thyroid Receptor alpha (THRa1), THRA (gene 7067) (P10827 whole entry, looked up, the tested form may be a part): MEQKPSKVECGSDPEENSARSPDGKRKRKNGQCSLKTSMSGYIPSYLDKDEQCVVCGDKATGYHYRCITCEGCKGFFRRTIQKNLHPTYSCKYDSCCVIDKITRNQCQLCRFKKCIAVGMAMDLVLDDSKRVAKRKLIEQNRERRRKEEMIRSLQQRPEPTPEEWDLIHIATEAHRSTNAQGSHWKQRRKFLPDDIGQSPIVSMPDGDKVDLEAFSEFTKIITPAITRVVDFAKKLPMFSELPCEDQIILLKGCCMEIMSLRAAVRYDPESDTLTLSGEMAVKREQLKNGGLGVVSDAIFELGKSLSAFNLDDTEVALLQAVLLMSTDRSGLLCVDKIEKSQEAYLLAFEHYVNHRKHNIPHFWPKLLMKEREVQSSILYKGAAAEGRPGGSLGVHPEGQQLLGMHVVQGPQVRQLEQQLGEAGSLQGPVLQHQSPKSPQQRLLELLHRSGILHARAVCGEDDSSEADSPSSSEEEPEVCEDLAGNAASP
Sequence of human Retinoic Acid Receptor gamma (RARg), RARG (gene 5916) (P13631 whole entry, looked up, the tested form may be a part): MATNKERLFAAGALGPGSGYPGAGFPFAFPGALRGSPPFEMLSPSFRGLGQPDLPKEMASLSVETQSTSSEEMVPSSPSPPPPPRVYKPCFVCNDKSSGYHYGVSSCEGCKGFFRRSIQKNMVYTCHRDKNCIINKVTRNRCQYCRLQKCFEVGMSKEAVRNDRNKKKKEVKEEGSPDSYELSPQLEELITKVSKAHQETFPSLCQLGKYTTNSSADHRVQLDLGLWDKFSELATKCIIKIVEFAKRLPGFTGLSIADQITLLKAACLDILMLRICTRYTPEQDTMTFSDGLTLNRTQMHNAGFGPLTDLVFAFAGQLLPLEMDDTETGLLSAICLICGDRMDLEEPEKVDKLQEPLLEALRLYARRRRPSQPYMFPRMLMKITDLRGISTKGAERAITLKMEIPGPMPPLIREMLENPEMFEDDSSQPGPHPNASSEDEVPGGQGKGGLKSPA
Sequence of human Retinoid X Receptor beta (RXRb), RXRB (gene 6257) (P28702 whole entry, looked up, the tested form may be a part): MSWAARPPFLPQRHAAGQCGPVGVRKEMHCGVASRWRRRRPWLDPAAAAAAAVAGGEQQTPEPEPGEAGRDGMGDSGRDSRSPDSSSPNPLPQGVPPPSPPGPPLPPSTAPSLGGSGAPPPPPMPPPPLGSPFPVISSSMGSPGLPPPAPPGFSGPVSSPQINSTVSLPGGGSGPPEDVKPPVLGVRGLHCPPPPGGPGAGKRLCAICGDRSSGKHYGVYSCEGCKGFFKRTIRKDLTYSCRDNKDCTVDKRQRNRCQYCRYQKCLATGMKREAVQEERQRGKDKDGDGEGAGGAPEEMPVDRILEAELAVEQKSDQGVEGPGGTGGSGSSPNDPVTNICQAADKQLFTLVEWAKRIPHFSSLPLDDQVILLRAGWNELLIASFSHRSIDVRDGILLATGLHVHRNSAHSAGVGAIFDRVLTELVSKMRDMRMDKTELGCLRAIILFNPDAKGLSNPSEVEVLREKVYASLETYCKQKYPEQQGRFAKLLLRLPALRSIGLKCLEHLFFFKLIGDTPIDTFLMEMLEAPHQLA
Sequence of E-selectin (Homo sapiens) (P16581 whole entry, looked up): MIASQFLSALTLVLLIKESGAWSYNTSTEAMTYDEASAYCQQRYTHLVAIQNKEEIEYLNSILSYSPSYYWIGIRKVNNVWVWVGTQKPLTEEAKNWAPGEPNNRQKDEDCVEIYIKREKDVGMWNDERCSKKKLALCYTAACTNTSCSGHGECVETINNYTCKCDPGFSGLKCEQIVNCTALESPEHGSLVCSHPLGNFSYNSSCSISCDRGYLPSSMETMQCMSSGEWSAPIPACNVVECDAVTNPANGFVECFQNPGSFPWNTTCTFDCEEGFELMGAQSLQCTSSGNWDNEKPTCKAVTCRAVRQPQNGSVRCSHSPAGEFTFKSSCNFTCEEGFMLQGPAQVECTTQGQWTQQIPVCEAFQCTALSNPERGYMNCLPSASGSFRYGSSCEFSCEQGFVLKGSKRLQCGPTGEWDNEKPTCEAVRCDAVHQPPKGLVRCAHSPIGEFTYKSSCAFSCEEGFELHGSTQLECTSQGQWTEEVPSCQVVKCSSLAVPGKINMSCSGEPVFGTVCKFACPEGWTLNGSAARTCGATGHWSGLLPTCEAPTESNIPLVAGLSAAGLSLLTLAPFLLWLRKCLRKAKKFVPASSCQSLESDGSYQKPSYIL
Sequence of Peroxisome proliferator-activated receptor gamma (Homo sapiens) (P37231 whole entry, looked up, the tested form may be a part): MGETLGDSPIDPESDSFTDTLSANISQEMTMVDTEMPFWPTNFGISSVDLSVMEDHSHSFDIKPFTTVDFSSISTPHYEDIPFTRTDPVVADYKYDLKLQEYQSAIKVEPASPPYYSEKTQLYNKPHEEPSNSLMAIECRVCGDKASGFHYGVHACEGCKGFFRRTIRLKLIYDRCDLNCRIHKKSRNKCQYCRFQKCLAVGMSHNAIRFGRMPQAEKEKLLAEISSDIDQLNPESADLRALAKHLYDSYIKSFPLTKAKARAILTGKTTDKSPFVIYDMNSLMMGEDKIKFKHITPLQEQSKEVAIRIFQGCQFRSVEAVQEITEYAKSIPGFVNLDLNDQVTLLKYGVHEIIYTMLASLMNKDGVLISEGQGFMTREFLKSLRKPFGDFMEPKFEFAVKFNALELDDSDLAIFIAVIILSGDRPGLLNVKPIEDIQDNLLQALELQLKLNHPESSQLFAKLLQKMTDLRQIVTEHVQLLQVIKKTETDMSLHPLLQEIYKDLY

CC(=[OH+])/C=C(/C)[O-].CC(=[OH+])/C=C(/C)[O-].CC(=[OH+])/C=C(/C)[O-].[Al]
inactive: [1] | [2] | [3] | [4] | [5] | [6] | [7]

O=C1C(Cl)=C(Cl)C(=O)c2ccccc21
inactive: [1] | [8] | [9] | [2] | [10] | [3] | [4] | [5] | [6]

BrCCBr
active: [6] 48.2 µM
not listed: [1] | [3] | [19] | [20]
inactive: all other assays above

NC(=S)Nc1ccccc1
inactive: [11] | [12] | [8] | [9] | [13] | [5] | [14] | [15] | [16] | [18]

ClC1(Cl)C2(Cl)C3(Cl)C4(Cl)C(Cl)(Cl)C5(Cl)C3(Cl)C1(Cl)C5(Cl)C24Cl (configuration not stated)
inactive: [11] | [12] | [13] | [19] | [3] | [14] | [15] | [16] | [17] | [18]

Oc1ccc(-c2ccccc2)cc1
not listed: [1] | [3] | [4] | [8] | [9]
inactive: all other assays above

CCOP(=S)(OCC)Oc1nc(Cl)c(Cl)cc1Cl
inactive: [11] | [12] | [3] | [5] | [7] | [14]
active: [13] 20 µM | [2] 46.8 µM | [19] 5.64 µM | [6] 30.9 µM | [20] 37.1 µM | [15] 33.1 µM | [16] 20 µM | [17] 28.2 µM | [18] 31.1 µM

COC(=O)c1sccc1S(=O)(=O)NC(=O)Nc1nc(C)nc(OC)n1
inactive: [11] | [12] | [13] | [6] | [20] | [14] | [15] | [16] | [18]

CCCCC(CC)CO[N+](=O)[O-] (configuration not stated)
inactive: [11] | [12] | [19] | [4] | [5] | [14] | [15] | [18]
active: [13] 30.8 µM | [6] 99.5 µM | [16] 20 µM
